Test results as given in PubChem BioAssay AID686979 (National Center for Advancing Translational Sciences (NCATS), 2013).
Out of some 420,000 compounds screened, about 50,000 (12%) were called active. Inconclusive results (about 26%) are left out. Calls follow the shape of the dose curve; as a rule, active = well fitted inhibition curve with a large enough effect; inconclusive = small, poorly fitted or top-dose-only effect; inactive = flat fitted curve, though single readings scatter. Shown is part of a subset that was picked to be rich in actives. Entries that show only a call come without a potency.

test: qHTS for Inhibitors of human tyrosyl-DNA phosphodiesterase 1 (TDP1): qHTS in cells in presence of CPT; conditions: chicken DT40 Tdp1-/-;hTDP1 cells + 20 nM CPT, ATP luminescence, 48 h; series mostly up to 46.2 µM; also: nearly all actives have a fitted effect of over 55% in size
Outline: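 Chicken DT40 Tdp1-/- cells complemented with human TDP1, 400 cells/well, exposed to compounds plus 20 nM camptothecin for at least 48 h at 37 C; viability read as ATP content by CellTiter-Glo luminescence.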
Potency is read from the fitted curve at half-maximal effect.

Row | SMILES | Potency
1 | O=C(Nc1cccc2ccccc12)c1onc2c1CCCC2 | 10.3 µM (active)
2 | NC(=O)CSc1nnc(NC(=O)c2ccc3ccccc3c2)s1 | inactive
3 | Oc1ccc(-c2nnc(Nc3ccccc3)c3ccccc23)cc1 | inactive
4 | CC(=O)N1c2ccc(S(=O)(=O)NCCC(=O)N(C)C3CCCCC3)cc2CC1C (centres undefined) | 10.3 µM (active)
5 | CCN(Cc1ccccc1)Cc1c(O)ccc2c(=O)c(-c3ccc(Cl)cc3Cl)coc12 | inactive
6 | Cc1nn(-c2ccccc2)c(C)c1/C=C/C(=O)OC(C)C(N)=O (centres undefined) | inactive
7 | Cc1cc(C)c2nc(SCC(=O)N(C)C3CCS(=O)(=O)C3)cc(C)c2c1 (centres undefined) | 23.1 µM (active)
8 | Cc1ccc(Cl)cc1N1CCN(C(=O)c2cccn3c(=O)c4cc(Cl)ccc4nc23)CC1 | inactive
9 | CCc1cc(-c2nnc(SCC(=O)NC3CC3)n2C)cs1 | inactive
10 | Fc1ccc(-n2c(Cc3ccccc3)nnc2SCc2nc(-c3ccc(Cl)cc3)no2)cc1 | 13 µM (active)
11 | O=C(CN1CCN(S(=O)(=O)c2ccc3ccccc3c2)CC1)NC(=O)NC1CCCCC1 | inactive
12 | Cc1ccc(S(=O)(=O)NCC(=O)N2CCN(c3ccccn3)CC2)cc1 | inactive
13 | CC(Oc1cccc(NC(=O)c2cccs2)c1)C(=O)c1ccccc1 (centres undefined) | inactive
14 | CC(C)C1Cc2[nH][nH]c(=O)c2C(c2ccc(Cl)cc2)O1 (centres undefined) | inactive
15 | Cc1ccn2c(=O)c(C(=O)NCCC3=CCCCC3)c(O)nc2c1 | 23.1 µM (active)
16 | O=C(CSc1nc2ccccc2c(=O)n1-c1ccc(F)cc1)NC1CC1 | inactive
17 | O=C1COc2c1ccc(O)c2O | inactive
18 | O=C(NCc1ccc(F)cc1)C1CCC(CNc2c(N3CCOCC3)c(=O)c2=O)CC1 (centres undefined) | inactive
19 | COc1ccc2ccccc2c1/C=N/NC(=O)c1cc(C)[nH]n1 | 8.2 µM (active)
20 | O=S(=O)(c1ccc(NC(=S)NN=C(C2CC2)C2CC2)cc1)N1CCOCC1 | inactive
21 | CCCCNC(=O)C(=O)c1ccccc1NC(C)=O | inactive
22 | CCCCNC(=O)C[C@@H]1C[C@@]2(C(=O)OCC)CCC=C2N(Cc2cccc3ccccc23)C1=O | 16.4 µM (active)
23 | CN1CCN(C(=O)C2=C[C@H](c3ccc4c(c3)OCO4)C[C@H](OCc3ccc(CO)cc3)O2)CC1 | inactive
24 | Cc1ccc2[nH]c(=O)c(CC=C(Cl)Cl)c(C)c2c1 | inactive
25 | Nc1nc(/C(=C/CC(=O)O)C(=O)N[C@@H]2C(=O)N3C(C(=O)O)=CCS[C@H]23)cs1 | inactive

Row | SMILES | Potency
26 | Cc1nn(CCOc2ccccc2)c(=O)n1-c1ccccc1F | inactive
27 | COc1ccccc1NC(=O)COC(=O)COc1ccccc1F | inactive
28 | Cc1ccc(NC(=O)/C(=C\c2ccccc2)NC(=O)c2ccco2)cc1 | inactive
29 | Cc1ccc(Nc2c3c(nc4ccccc24)CCC3)cc1 | 11.6 µM (active)
30 | COc1cc(OC)cc(C(=O)Nc2cc3nn(-c4ccccc4)nc3cc2Cl)c1 | 11.6 µM (active)
31 | CCOCCCNC(=O)C(NC(=O)CNC(=O)c1ccccc1)c1ccc(C)cc1 (centres undefined) | inactive
32 | NC(=O)COc1ccc2c3c(c(=O)oc2c1)CCCCC3 | inactive
33 | O=C(C[C@H]1C[C@@H]2c3cc(NC(=O)C4CCC4)ccc3O[C@@H]2[C@H](CO)O1)NC1CCCCC1 | inactive
34 | O=C1NC[C@@H](Cc2ccc(O)cc2)N(CCc2cccc(F)c2)C1=O | inactive
35 | CCOc1ccc(S(=O)(=O)N2CCC(c3ccccc3)CC2)cc1C(=O)O | inactive
36 | CCCNC(=O)c1ccc(Cn2c(SCC(N)=O)nc3ccccc3c2=O)cc1 | inactive
37 | CCOc1ccc(CN2CCN(Cc3c[nH]c4ccccc34)CC2)cc1 | 3.66 µM (active)
38 | COc1cc(C2/C(=C(\O)c3ccc4c(c3)CC(C)O4)C(=O)C(=O)N2Cc2ccco2)ccc1O (centres undefined) | inactive
39 | CCc1ccccc1NC(=S)Nc1cc(OC)c(NC(=O)C(C)C)cc1OC | inactive
40 | CCOC(=O)c1c(C)[nH]c(CCC(=O)NCCCN2CCN(c3cc(C)ccc3C)CC2)c1C | 4.61 µM (active)
41 | CCn1c(/C=N/NC(=O)c2ccc(OC)cc2)nc2ccccc21 | 13 µM (active)
42 | Cc1ccc(S(=O)(=O)NCC(=O)Nc2ccc3c(c2)OCCO3)cc1 | inactive
43 | CC1CC(C)CN(CCC(=O)Nc2ccc3c(c2)CCC3)C1 (centres undefined) | inactive
44 | N#Cc1cccc(NC(=O)CCC2CCCC2)c1 | inactive
45 | CCC(c1nnnn1C1CCCC1)N(Cc1cccs1)Cc1cc2cccc(C)c2[nH]c1=O (centres undefined) | 20.6 µM (active)
46 | O=C(Nc1ccc(OCC(=O)N2CCOCC2)cc1)c1cc(F)c(F)cc1Cl | inactive
47 | O=C(NCCCNC(=O)c1ccccc1Cl)c1cnccn1 | inactive
48 | Cc1nn(CC(=O)N/N=C/c2ccc(F)cc2)c(C)c1[N+](=O)[O-] | inactive
49 | C=CCc1ccc(OCC(O)CN2CCN(Cc3ccccc3)CC2)c(OC)c1 (centres undefined) | inactive
50 | Cc1ccc2c(C)c(C(=O)N(C)Cc3ccncn3)oc2c1C | inactive

Row | SMILES | Potency
51 | CCc1ccccc1NC(=O)Cc1cn(C)c2ccccc12 | inactive
52 | CC1(C)Cc2ccccc2-c2[nH]c(=S)[nH]c(=O)c21 | inactive
53 | O=C(NCc1cccc(Cl)c1)C1CCN(c2nnc(N3CCCC3=O)s2)CC1 | inactive
54 | O=C(CN1C(=O)NC(Cc2c[nH]c3ccccc23)C1=O)Nc1ccccc1C(F)(F)F (centres undefined) | inactive
55 | CCOC(=O)c1cccc(NC(=O)CN2C(=O)C3CC=CCC3C2=O)c1 (centres undefined) | inactive
56 | Cc1cc(O)c(Sc2ccccc2)c(=O)o1 | inactive
57 | COc1ccc(S(=O)(=O)NCC(=O)NC2CC2)cc1OC | inactive
58 | COc1ccccc1NC(=O)C(C)OC(=O)CC1CCCC1 (centres undefined) | inactive
59 | COC(=O)C1(CCSC)NC(c2ccc(OC)cc2OC)C2C(=O)N(c3cccc(C(C)=O)c3)C(=O)C21 (centres undefined) | inactive
60 | CN(C(=O)CN1C(=O)CCSc2ccc(S(=O)(=O)N3CCCC3)cc21)c1ccccc1 | inactive
61 | CC(=O)N1CCN(S(=O)(=O)c2cccc(C(=O)NC3CCC(C)CC3)c2)CC1 (centres undefined) | inactive
62 | C=CCc1ccccc1OCC(=O)N/N=C/c1ccccc1OCC | inactive
63 | O=C(NCCCn1ccnc1)c1ccccc1F | inactive
64 | COc1ccc(CCNS(=O)(=O)c2cccc([N+](=O)[O-])c2)cc1 | inactive
65 | CCOc1ccc(C2c3[nH]c4ccccc4c3CCN2Cc2cn(CC)nc2C)cc1 (centres undefined) | inactive
66 | CCOC(=O)c1csc(NC(=O)c2ccc(S(=O)(=O)N3CCCC3)cc2)n1 | inactive
67 | O=S(=O)(Nc1ccccc1)c1ccc(NS(=O)(=O)c2cccs2)cc1 | inactive
68 | COc1ccc(C23NCCN2C(=O)c2ccccc23)cc1 (centres undefined) | inactive
69 | Cc1[nH]c2ccccc2c1C(=O)C(C)Sc1nnc(C2CC2)o1 (centres undefined) | inactive
70 | CCOC(=O)c1ccc(NC(=O)c2c(NCc3ccccc3)[nH]c(=O)[nH]c2=O)cc1 | inactive
71 | Cc1nnc(Sc2nc3c(c(=O)[nH]c(=O)n3C)n2Cc2ccccc2)s1 | inactive
72 | Cc1cc(-c2ccc(C)c(S(=O)(=O)N3c4ccccc4CC3C)c2)on1 (centres undefined) | 18.4 µM (active)
73 | CCCCC(O)(CCCC)C(=O)NN(C(=O)CCl)c1ccccc1 | 14.6 µM (active)
74 | CC(=O)c1ccc[n+](C(C)CCC(C)[n+]2cccc(C(C)=O)c2)c1 (centres undefined) | inactive
